ELG1 DNA repair = blocks ELG1-dependent DNA repair in HEK293T cells | HEK293T ELG1-luciferase reporter, luminescence, 16 h; DNA damage induced by 5-fluorouridine | Potency, µM (highest dose often 46.1 µM), for inactives: at the highest dose activity change, negative = inhibition, usual class: inhibitors | hit rate 2.3% among 330,000; note: % is set by controls: 0 for no effect and ±100 for the full control effect; nearly all actives have a fitted effect of over 55% in size
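Luminescence from the luciferase reporter, measured 30 min after ONE-Glo reagent at room temperature, was the read-out. Beforehand, 2,000 cells per well were exposed for 16 hr at 37 °C to 5-fluorouridine together with compound or vehicle.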
ELG1 genotoxic = induces genotoxicity in HEK293T cells with luciferase-tagged ELG1; HEK293T ELG1-luciferase reporter, luminescence, 16 h; hit rate 1.3% among 330,000; AID 504466; Potency, µM (titrated, usually from 46 µM), inactives show at the top dose activity change, positive = activation, most hits filed as activators; note: % of control where 0% means no effect; nearly all actives have a fitted effect of over 60% in size
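Luminescence read-out: rising ELG1-luciferase signal, reflecting elevated ELG1 protein under genetic stress, flags genotoxic compounds. Cells were treated for 16 hr at 37 °C before ONE-Glo detection.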
Rab9 promoter act = Rab9 promoter activation; Potency, µM (top dose mostly 9.22 µM), for inactives: top-dose activation, negative = inhibition, hits mostly activators; Huh7 Rab9 promoter-luciferase reporter, luminescence, 24 h; hit rate 2.8% among 320,000; note: % of control where 0% means no effect; nearly all actives have a fitted effect of over 60% in size
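Using Huh7 cells stably transfected with Rab9 promoter–luciferase, compounds were incubated 24 h at 37 °C, 5% CO2; luciferase luminescence was read 10 min after reagent addition.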
NPC1 prom act = activates the NPC1 promoter | Huh7 NPC1 promoter luciferase reporter, 24 h | Potency, µM (highest dose often 9.22 µM), without a hit: top-dose activation, hits mostly activators | hit rate 2.4% among 320,000 | AID 485313; note: % of control where 0% means no effect; nearly all actives have a fitted effect of over 60% in size
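Luminescence from an NPC1 promoter-driven luciferase reporter in stably transfected Huh7 cells was measured after 24 h compound treatment at 37 °C, followed by 10 min ambient incubation with luciferase detection reagent.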
SMN2 splice up = SMN2 splice variant enhancement; HEK293 SMN2-luciferase splicing reporter, luminescence, 30-36 h; Potency, µM (titrated, usually from 46.1 µM), without a hit: at the highest dose activity change, positive = activation, most hits filed as activators; hit rate 2.8% among 210,000; note: % of control where 0% means no effect; nearly all actives have a fitted effect of over 55% in size
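qHTS luciferase splicing reporter: luminescence rises when SMN2 exon 7 is included in transfected HEK293 cells. Compound exposure lasted 30-36 h at 37C, with 4.5 mM final sodium butyrate as control, followed by a ONE-Glo read.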
FLuc modulator = inhibits or activates purified firefly luciferase, miR-21 counter-screen; purified FLuc, Km substrates, luminescence inhibition; Potency, µM (top dose mostly 57.5 µM), inactives show top-dose activity change, negative = inhibition, usual class: inhibitors; hit rate 6.9% among 360,000; AID 588342;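 note: plate controls were vehicle for no effect and reference inhibitor for full effect; nearly all actives have a fitted effect of over 55% in size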
Target sequence (P08659 whole entry, looked up): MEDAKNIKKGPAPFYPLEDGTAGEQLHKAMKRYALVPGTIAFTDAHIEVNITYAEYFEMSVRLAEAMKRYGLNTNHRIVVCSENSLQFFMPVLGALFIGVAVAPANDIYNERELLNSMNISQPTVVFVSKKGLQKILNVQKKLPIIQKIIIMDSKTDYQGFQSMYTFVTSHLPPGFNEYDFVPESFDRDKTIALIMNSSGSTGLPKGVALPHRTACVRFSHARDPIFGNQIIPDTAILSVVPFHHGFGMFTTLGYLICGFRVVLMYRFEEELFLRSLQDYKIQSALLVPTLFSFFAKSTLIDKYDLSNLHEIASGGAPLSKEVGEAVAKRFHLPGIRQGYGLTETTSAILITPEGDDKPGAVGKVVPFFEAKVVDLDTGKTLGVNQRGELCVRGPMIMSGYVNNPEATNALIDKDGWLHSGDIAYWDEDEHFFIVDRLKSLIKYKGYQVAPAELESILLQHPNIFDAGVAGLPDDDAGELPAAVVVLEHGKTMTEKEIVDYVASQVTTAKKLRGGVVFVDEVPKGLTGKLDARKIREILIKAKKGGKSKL
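Purified P. pyralis luciferase (10nM final) with 10uM D-luciferin and 10uM ATP (Km levels) in 50mM Tris acetate pH 7.5, 10mM Mg acetate, 0.01% Tween-20, 0.05% BSA; qHTS 6-point titration, ~60 µM downward; luminescence read.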
Active calls of the source: *; ? = inconclusive; . = no result shown. The list is not random: actives were taken first. Their share in the collection is about 9.3%. Calls come from the whole dose curve; as a rule, active = well fitted curve in the direction sought with a large enough effect; inconclusive = small, poorly fitted or top-dose-only effect, or another doubt; inactive = no such curve, though single readings can be large; an effect the other way counts as inactive or inconclusive. Potency is the fitted concentration of half-maximal effect.

SMILES | ELG1 DNA repair | ELG1 genotoxic | Rab9 promoter act | NPC1 prom act | SMN2 splice up | FLuc modulator
CC(C)CC(COCc1ccc(Cl)cc1)N1CCN(C(=O)c2ccc(Cl)cc2Cl)CCC1=O (stereo unspecified) | 23.1µM* | -5.6% | -4.2% | -1.4% | -67.6% | 3.1%
Cn1c(=O)c(/C=C/c2ccc(F)cc2)nc2ccccc21 | ? | 8.5% | -29.9% | -30.3% | . | 6.75µM*
O=C(Nc1nc2ccc(Cl)cc2s1)c1cc(=O)c2ccccc2o1 | . | . | . | . | 13.7% | ?
CC(=O)Nc1ccc(/C(C)=N/NS(=O)(=O)c2ccc(C)cc2)cc1 | 1.8% | 0.7% | 0.1% | -1.6% | -18.2% | 2.9%
COc1ccc(C=C2c3ccccc3C(=O)c3ccccc32)c(OC)c1 | 23.1µM* | ? | -24.3% | -6.2% | . | -4.0%
COc1cccc(OC)c1C(=O)Nc1nnc(C)s1 | . | . | . | . | -7.9% | 2.4%
O=C(CCc1ccccc1)NCc1ccc2c(c1)CCN2C(=O)c1ccc(Cl)cc1 | . | . | . | . | . | 0.8%
C/C(N)=C(/C#N)C(=O)CSc1nnc(Nc2cccc(C)c2)s1 | ? | ? | ? | ? | 15.8µM* | 5.36µM*
COc1ccc(/C=C2\SC(=S)N(CCC(=O)Nc3ccc(C(=O)O)cc3)C2=O)cc1 | 3.1% | ? | -0.5% | 12.2% | . | 3.01µM*
CCOc1ccc(NC(=S)N2CCCN(Cc3cc(C)ccc3C)C2)cc1 | -9.5% | -21.0% | -9.1% | 1.0% | ? | 0.9%
Cc1ccc(-c2nnn(CC(=O)O)n2)cc1 | 5.1% | 2.8% | -10.8% | -3.2% | -14.8% | -10.0%
COc1cccc(N2CC(C(=O)Nc3nnc(SCC(=O)Nc4ccc(NC(C)=O)cc4)s3)CC2=O)c1 (stereo unspecified) | 1.1% | 1.8% | -1.5% | -0.2% | . | -15.6%
COCCn1c(C)cc(O)c(C(c2ccccc2Cl)N2CCN(c3ccccc3)CC2)c1=O (stereo unspecified) | . | . | . | . | . | -8.7%
CCN(C(=O)COC(=O)CCn1c(C)csc1=O)c1c(N)n(Cc2ccccc2)c(=O)[nH]c1=O | 8.6% | 1.2% | 1.6% | 0.7% | . | -0.8%
Cc1ccc(-c2nnc(SCC(=O)NC(C)(C)C)nc2-c2ccc(C)cc2)cc1 | . | . | . | . | . | 3.7%
Cn1c(NC(=O)/C=C\c2ccccc2)cc(=O)n(C)c1=O | ? | ? | 3.55µM* | 29.8% | . | ?
O=C(c1ccccc1)c1ccc(N2CCOCC2)c(F)c1 | ? | ? | 3.55µM* | 3.55µM* | ? | 10.7µM*
C=CCNC(=O)c1ccc2c3n(nc2c1)-c1ccccc1CO3 | ? | ? | ? | 0.447µM* | . | 0.675µM*
COc1ccc(N2C(=O)/C(=C/c3cccs3)NC2=S)cc1 | 20.8% | 3.5% | 0.3% | -0.1% | ? | ?
Clc1ccc(N/N=C/c2cccnc2)cc1 | ? | 17.0% | 26.3% | 28.1% | ? | 16.9µM*
COc1ccc(C(=O)COc2ccc(C)cc2NC(C)=O)cc1 | ? | ? | 1.26µM* | 3.55µM* | . | -9.0%
COc1cc(S(C)=O)ccc1-c1nc2ncccc2[nH]1 (stereo unspecified) | 22.6% | -0.6% | -1.2% | -3.2% | 10.3% | 0.6%
O=C1N/C(=C\c2nc3ccccc3s2)c2ccccc21 | ? | 0.58µM* | 0.282µM* | 1µM* | . | 0.19µM*
Cc1ccc2nc(SCC(=O)Nc3ccc4c(c3)OCO4)nc(=O)n2c1 | -4.1% | 1.8% | 2.4% | 2.9% | . | 0.2%
O=[N+]([O-])c1cc(Cl)ccc1N1CCN(c2ccccc2O)CC1 | -22.7% | -12.3% | -7.3% | -2.4% | -16.3% | -16.9%
SMILES | ELG1 DNA repair | ELG1 genotoxic | Rab9 promoter act | NPC1 prom act | SMN2 splice up | FLuc modulator
CN(C)CC(C(=O)c1ccccc1)c1ccccc1 (stereo unspecified) | 16.4µM* | -40.2% | -23.1% | -10.3% | -94.4% | -16.4%
CC1=C(C(=O)N(C)C)C(c2ccc(N3CCOCC3)cc2)NC(=O)N1 (stereo unspecified) | 8.7% | -2.0% | 12.7% | 0.6% | -4.6% | -2.8%
Nc1nonc1-n1nnc(C(=O)N/N=C/c2cccc(Cl)c2Cl)c1CN1CCCC1 | 3.2% | 11.9% | 0.2% | -0.8% | . | 0.0%
COc1cc(/C=C(\C#N)c2nc3ccc(C)cc3[nH]2)ccc1OCc1ccc(C)cc1 | . | . | . | . | -5.7% | 0.2%
O=C(c1cc(-c2cccs2)nc2ccccc12)N1CCN(S(=O)(=O)c2ccccc2)CC1 | 16.4µM* | -2.7% | -5.0% | -1.8% | -8.9% | ?
COCCNC(=O)c1ccccc1NC(=O)c1cc(OC)cc(OC)c1 | ? | -7.0% | 1.2% | -4.5% | -0.8% | -13.9%
COc1ccc2c(c1)CC/C(=C\c1ccc(OC)c(Cn3cccn3)c1)C2=O | ? | -21.7% | 7.7% | -3.1% | -48.3% | 13.5µM*
Cc1ccsc1CN(C(=O)COc1ccccc1Cl)C1CCS(=O)(=O)C1 (stereo unspecified) | . | . | . | . | -4.3% | 1.1%
Cc1ccc(Cl)cc1-n1ncc2c(NC3CCCCCC3)ncnc21 | . | . | . | . | . | -0.4%
C/C(=N\Nc1nc(C)cc(-c2ccccc2)n1)c1ccc(C)o1 | ? | -6.9% | -15.3% | -5.8% | -40.0% | ?
CCCc1cc(=O)oc2cc(C)cc(OCC(=O)N3CCC(C(=O)O)CC3)c12 | 0.8% | 2.4% | -6.7% | 2.0% | . | 1.1%
CCN(CC)C(=O)CSc1ncccc1-c1nc2ccccc2[nH]1 | ? | 5.5% | 1.2% | 1.4% | . | 23.9µM*
CC1CCN(C(=O)c2cc(-c3ccccc3O)on2)CC1 | ? | 2.59µM* | 3.16µM* | 2.51µM* | ? | 2.69µM*
Clc1ncccc1-c1nnn(-c2ccccc2)n1 | ? | 6.51µM* | 1.41µM* | 1.12µM* | . | 2.39µM*
CC(=O)Oc1ccc2nc(/C=C/c3ccc(C=O)cc3)oc(=O)c2c1 | 16.6% | 3.3% | -1.8% | -4.4% | . | ?
